Experimental findings from PMC7862700, “An all-to-all approach to the identification of sequence-specific readers for epigenetic DNA modifications on cytosine” are described below.

Test in all cases: DAPPL (digital affinity profiling via proximity ligation, sequencing); 10 mM Tris-HCl pH 7.5, 50 mM NaCl, 1 mM DTT, 4% glycerol, room temperature, 30 min; GST-TFs on glutathione beads, 16-mer random dsDNA library, 0.1% formaldehyde crosslink after washing; high values mean tight binding
Conditions in all cases: protein: recombinant; tags: N-terminal GST; dsDNA, one strand shown

One test concerns the target T1, FLI1 (Homo sapiens, UniProt Q01543 1-452).
T1 sequence: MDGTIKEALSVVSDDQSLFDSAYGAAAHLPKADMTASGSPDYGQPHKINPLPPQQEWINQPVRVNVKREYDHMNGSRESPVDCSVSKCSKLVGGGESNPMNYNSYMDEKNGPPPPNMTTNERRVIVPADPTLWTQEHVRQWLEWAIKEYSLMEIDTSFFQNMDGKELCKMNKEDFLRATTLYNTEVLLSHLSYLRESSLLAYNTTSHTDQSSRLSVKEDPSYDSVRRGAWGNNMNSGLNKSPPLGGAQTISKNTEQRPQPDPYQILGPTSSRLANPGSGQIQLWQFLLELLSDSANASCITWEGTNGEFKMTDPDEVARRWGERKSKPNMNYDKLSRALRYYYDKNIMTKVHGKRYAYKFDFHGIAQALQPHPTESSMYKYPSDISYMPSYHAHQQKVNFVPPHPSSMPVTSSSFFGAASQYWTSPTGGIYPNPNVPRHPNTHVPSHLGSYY
The procedure, abridged: (§1)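 Human transcription factors fused to GST were expressed in yeast, captured on glutathione beads, given DNA barcodes and pooled with a GST-only negative control. Pools were incubated with 200 nmole of a 16-mer random double-stranded DNA library in Tris/NaCl/DTT/glycerol buffer at room temperature for 30 min. They were then washed, crosslinked with 0.1% formaldehyde, proximity-ligated (BsaI/T4 ligase, 1 h, 37 °C), PCR-amplified and sequenced on an Illumina NextSeq500. Binding signal is each 6-mer's read frequency for a factor divided by its frequency for the GST control.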

The next test deals with T2, ELK1 (Homo sapiens, UniProt P19419 1-428).
T2 sequence: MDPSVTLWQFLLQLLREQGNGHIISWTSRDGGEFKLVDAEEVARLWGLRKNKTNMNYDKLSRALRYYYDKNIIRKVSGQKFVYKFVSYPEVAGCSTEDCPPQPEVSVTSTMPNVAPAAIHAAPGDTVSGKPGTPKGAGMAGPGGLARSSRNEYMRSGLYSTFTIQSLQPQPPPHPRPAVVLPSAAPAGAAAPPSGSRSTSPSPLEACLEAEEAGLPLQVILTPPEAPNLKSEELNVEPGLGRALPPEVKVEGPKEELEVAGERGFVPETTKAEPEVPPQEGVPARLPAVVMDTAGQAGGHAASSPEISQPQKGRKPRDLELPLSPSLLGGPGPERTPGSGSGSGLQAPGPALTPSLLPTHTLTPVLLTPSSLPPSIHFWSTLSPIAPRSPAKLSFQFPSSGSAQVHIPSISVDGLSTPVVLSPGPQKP
The gist of the method:
as §1

A further test deals with ELF1 (Homo sapiens, UniProt P32519 1-619). The gist of the method:
as §1

A further test has as its target T3, EHF (Homo sapiens, UniProt Q9NZC4 1-300).
T3 sequence: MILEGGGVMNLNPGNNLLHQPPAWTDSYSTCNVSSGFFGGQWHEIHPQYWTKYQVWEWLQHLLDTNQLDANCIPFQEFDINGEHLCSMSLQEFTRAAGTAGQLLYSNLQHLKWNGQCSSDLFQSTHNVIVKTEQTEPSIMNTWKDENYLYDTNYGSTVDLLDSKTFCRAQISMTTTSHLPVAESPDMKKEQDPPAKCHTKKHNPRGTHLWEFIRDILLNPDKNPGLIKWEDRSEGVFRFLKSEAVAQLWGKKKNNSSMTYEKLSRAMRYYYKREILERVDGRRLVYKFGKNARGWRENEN
The gist of the method:
as §1

Another test deals with SPIB (Homo sapiens, UniProt Q01892 1-262). The gist of the method: as §1
A further test addresses T4, SPIC (Homo sapiens, UniProt Q8N5J4 1-248).
T4 sequence: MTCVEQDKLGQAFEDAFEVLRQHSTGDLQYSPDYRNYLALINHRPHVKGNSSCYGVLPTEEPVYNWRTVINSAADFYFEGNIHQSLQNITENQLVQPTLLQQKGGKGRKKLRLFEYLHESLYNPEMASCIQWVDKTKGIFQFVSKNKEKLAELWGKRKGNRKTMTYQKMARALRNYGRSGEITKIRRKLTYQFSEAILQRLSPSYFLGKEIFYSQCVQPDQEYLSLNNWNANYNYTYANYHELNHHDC
The gist of the method: as §1

In the next test the target is ELF4 (Homo sapiens, UniProt Q99607 1-663). The gist of the method:
as §1

The target of a further test is T5, ELK4 (Homo sapiens, UniProt P28324-2 1-405).
T5 sequence: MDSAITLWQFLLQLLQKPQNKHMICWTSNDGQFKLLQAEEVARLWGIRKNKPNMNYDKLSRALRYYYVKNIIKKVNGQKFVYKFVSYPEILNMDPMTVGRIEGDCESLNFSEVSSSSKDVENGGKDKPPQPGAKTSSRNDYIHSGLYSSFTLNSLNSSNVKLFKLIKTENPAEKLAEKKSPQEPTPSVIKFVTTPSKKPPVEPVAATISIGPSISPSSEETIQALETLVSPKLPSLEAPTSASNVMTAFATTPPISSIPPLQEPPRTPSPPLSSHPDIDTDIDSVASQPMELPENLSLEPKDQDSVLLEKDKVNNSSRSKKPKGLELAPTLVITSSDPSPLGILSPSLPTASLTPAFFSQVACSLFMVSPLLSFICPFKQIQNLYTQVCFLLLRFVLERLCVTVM
The gist of the method: as §1

For a further test, the target named is ETV1 (Homo sapiens, UniProt P50549 1-477). The procedure, abridged:
as §1

The target of the next test is T6, ERF (Homo sapiens, UniProt P50548 1-548).
T6 sequence: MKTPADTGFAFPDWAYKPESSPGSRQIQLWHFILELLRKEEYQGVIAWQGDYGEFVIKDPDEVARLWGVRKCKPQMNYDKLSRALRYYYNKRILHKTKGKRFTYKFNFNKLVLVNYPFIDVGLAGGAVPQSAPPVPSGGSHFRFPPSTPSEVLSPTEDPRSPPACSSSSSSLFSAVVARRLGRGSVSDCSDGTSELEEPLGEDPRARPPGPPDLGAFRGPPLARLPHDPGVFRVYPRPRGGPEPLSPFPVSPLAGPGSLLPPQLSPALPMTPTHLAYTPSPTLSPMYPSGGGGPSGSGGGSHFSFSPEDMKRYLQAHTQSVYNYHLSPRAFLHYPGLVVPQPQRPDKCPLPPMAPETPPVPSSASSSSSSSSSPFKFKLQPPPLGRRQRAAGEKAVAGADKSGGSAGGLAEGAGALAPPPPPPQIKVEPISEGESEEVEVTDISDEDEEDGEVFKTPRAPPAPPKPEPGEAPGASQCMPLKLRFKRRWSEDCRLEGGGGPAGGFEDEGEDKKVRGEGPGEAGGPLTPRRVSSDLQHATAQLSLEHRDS
The gist of the method:
as §1

The target of another test is T7, ETV3L (Homo sapiens, UniProt Q6ZN32 1-361).
T7 sequence: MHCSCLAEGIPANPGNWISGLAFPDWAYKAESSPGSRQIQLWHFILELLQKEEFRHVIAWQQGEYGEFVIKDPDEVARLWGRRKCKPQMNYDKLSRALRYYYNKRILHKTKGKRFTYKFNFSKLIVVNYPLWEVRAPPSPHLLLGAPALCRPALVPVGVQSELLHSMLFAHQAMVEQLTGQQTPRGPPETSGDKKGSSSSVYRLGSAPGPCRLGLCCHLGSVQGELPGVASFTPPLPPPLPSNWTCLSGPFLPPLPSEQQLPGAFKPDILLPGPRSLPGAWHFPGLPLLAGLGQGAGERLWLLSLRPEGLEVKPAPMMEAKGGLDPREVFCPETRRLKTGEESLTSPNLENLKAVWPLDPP
The procedure, abridged:
as §1

The next test addresses T8, ETV7 (Homo sapiens, UniProt Q9Y603 1-341).
T8 sequence: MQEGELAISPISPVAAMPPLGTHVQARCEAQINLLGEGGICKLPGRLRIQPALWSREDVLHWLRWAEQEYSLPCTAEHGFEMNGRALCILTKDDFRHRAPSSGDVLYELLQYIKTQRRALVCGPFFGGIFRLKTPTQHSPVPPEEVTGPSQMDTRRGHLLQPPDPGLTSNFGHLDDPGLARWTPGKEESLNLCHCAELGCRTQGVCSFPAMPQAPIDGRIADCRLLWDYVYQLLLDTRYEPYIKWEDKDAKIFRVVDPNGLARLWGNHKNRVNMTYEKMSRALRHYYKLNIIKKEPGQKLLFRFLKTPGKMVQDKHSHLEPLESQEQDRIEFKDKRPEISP
The procedure, abridged:
as §1

Another test concerns the target T9, ETV3 (Homo sapiens, UniProt P41162-2 1-143).
T9 sequence: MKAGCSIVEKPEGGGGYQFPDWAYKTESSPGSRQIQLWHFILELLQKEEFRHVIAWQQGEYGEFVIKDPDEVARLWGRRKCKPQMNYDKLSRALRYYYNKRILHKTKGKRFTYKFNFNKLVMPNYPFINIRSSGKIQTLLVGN
The procedure, abridged:
as §1

Sequence of ETV1 (P50549 whole entry): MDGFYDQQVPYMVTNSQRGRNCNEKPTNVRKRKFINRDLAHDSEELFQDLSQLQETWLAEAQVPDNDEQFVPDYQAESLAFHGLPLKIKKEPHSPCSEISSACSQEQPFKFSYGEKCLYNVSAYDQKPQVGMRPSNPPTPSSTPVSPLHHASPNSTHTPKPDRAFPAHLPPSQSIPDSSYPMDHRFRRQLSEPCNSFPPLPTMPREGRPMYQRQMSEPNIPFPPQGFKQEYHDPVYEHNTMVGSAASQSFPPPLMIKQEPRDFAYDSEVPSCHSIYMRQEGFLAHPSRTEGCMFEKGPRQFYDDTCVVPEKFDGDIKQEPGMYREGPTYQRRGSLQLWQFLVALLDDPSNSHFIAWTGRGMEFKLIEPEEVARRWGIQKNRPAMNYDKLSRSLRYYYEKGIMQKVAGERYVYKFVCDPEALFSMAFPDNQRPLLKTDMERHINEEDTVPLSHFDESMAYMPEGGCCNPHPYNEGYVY
Sequence of ELF4 (Q99607 whole entry): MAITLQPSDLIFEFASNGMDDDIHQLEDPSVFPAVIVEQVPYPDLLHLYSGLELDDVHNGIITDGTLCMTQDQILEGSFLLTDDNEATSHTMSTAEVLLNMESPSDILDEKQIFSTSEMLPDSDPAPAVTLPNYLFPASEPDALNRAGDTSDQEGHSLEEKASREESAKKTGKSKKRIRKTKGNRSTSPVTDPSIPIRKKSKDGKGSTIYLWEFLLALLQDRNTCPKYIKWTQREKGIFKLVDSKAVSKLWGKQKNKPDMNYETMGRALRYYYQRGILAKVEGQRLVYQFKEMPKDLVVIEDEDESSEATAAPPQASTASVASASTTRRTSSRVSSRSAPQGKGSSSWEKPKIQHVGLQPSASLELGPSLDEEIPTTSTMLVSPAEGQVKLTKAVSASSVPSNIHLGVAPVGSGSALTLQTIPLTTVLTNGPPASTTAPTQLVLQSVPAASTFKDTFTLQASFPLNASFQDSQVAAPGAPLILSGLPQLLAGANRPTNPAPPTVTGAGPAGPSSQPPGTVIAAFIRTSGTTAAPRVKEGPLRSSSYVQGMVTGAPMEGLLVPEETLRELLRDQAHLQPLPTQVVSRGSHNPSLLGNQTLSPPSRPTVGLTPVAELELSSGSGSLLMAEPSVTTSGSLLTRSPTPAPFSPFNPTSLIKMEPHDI
Sequence of ELF1 (P32519 whole entry): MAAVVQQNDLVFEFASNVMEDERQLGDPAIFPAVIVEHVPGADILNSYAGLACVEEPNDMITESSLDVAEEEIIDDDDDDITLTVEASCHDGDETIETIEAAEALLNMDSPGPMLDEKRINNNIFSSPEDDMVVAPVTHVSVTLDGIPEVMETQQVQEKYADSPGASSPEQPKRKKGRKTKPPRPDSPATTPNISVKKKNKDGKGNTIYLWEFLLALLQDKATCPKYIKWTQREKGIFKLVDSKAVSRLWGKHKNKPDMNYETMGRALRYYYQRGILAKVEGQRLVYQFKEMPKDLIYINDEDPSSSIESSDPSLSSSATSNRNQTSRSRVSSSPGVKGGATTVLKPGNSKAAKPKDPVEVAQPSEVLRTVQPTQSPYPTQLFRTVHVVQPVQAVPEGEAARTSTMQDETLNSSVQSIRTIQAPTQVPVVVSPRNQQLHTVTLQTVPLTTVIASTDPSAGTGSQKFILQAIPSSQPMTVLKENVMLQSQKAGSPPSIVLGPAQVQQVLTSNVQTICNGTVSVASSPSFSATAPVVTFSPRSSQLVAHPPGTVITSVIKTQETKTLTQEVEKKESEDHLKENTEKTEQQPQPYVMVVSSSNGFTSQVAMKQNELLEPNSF
Sequence of SPIB (Q01892 whole entry): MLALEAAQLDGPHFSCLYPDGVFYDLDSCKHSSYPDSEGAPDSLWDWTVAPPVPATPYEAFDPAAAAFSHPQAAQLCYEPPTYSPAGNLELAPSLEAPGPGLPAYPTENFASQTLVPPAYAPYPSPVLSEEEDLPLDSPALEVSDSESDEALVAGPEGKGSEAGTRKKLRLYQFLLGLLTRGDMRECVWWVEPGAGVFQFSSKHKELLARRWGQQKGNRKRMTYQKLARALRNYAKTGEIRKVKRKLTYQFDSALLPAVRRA

For the sequence GATGGG, the binding signal was 1.03 fold enrichment (6-mer frequency, TF over GST control) with FLI1; 1.02 fold enrichment (6-mer frequency, TF over GST control) in the test with ELK1; 1 fold enrichment (6-mer frequency, TF over GST control) with ELF1; 1.02 fold enrichment (6-mer frequency, TF over GST control) with EHF; 1.12 fold enrichment (6-mer frequency, TF over GST control) with SPIB; 1.08 fold enrichment (6-mer frequency, TF over GST control) with SPIC. In addition, the binding signal is 1.01 fold enrichment (6-mer frequency, TF over GST control) in the test with ELF4; 1.01 fold enrichment (6-mer frequency, TF over GST control) in the test with ELK4; 1.04 fold enrichment (6-mer frequency, TF over GST control) with ETV1; 1 fold enrichment (6-mer frequency, TF over GST control) with ERF; 1.02 fold enrichment (6-mer frequency, TF over GST control) with ETV3L; 1.03 fold enrichment (6-mer frequency, TF over GST control) in the test with ETV7. Further, the binding signal with ETV3 is 1.04 fold enrichment (6-mer frequency, TF over GST control).
